About 83,000 compounds went through this panel and 20% of them were active in at least one assay; those are over-represented in the sample as a whole.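 Testing used 96-well plates and a 48-hour single-concentration exposure. Example: -40 means 40% of the starting cells died.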 Active and inactive are the calls of the source. The calls were made as follows: active = growth percent below 10; inactive = the rest.
system: HCC-2998 colon; experiment: NCI-60 one-dose screen, 48 h (100 = growth as untreated, 0 = no growth, -100 = all killed); conditions: 10 µM unless noted

Row | Compound | growth
1 | Nc1ccc(-c2nnc(SCc3ccc(O)c4ncccc34)n2-c2ccccc2)cc1 | 29.1% (inactive)
2 | CC(C)N=C(N/C(N)=N/c1nc2ccccc2s1)NC(C)C | 76.9% (inactive)
3 | CN1CCN(Cc2ccc(NC(=O)c3cncc(C#Cc4cnc5ccc(NC6CCOCC6)nn45)c3)cc2C(F)(F)F)CC1 | -19.8% (active)
4 | CC(=O)c1ccc(NC(=O)COc2ccc(C3SCC(=O)N3c3ccc(Br)cc3)cc2)cc1 (stereo unspecified) | 103% (inactive)
5 | COc1ccc(Cn2cc3c(c2-c2ccccc2)CCCc2cnoc2-3)cc1 | 87.9% (inactive)
6 | O=C(CSc1ccc(-c2nc3ccccc3[nH]2)cn1)N1CCN(c2ccccc2F)CC1 | 96.5% (inactive)

system: KM12 colon; experiment: as above; conditions: 10 µM unless noted

Row | Compound | growth
7 | Cc1ccc(NC(=O)c2ccc(CN3CCN(C)CC3)c(C(F)(F)F)c2)cc1Oc1ccc(-c2[nH]nc3ncnc(N)c23)cc1 | 17.7% (inactive)
8 | COc1ccc([C@H]2c3[nH]c4ccccc4c3C[C@@H]3C(=O)N(C4CCN(Cc5ccccc5)CC4)CC(=O)N23)c(OC)c1 | 79.6% (inactive)
9 | IP(CCCSc1n(Cc2ccc3ccccc3c2)c(-c2ccccc2)c(-c2ccccc2)[n+]1Cc1ccc2ccccc2c1)(c1ccccc1)(c1ccccc1)c1ccccc1 | 4.9% (active)
10 | COc1cc(/C=N/n2cnc3oc(-c4ccccc4)cc3c2=N)cc(CN2CCN(C)CC2)c1O | 87.2% (inactive)
11 | COC1=C(c2ccccc2)C(=O)C(OC)=C(c2ccccc2)C1=O | 98.6% (inactive)
12 | CC(C)=CCc1c(O)c(CC=C(C)C)c2c(c1O)C(=O)C1=C[C@@H]3C[C@H]4C(C)(C)O[C@@](C/C=C(\C)C(=O)O)(C3=O)[C@@]14O2 | -18.4% (active)
13 | CN1C(=O)N(C)C2C1NN=c1s/c(=C\c3ccccn3)c(=O)n12 (stereo unspecified) | 91.6% (inactive)
14 | O=C(NCCCNc1cc(-c2cn(-c3ccccc3)nc2-c2cccc(O)c2)ccn1)Nc1cc(C(F)(F)F)cc(C(F)(F)F)c1 | 58.1% (inactive)
15 | Oc1ccc(CSc2nnc(-c3cnccn3)o2)c2cccnc12 | 12.5% (inactive)
16 | O=C(O)c1ccc(-n2cc(CNc3ccc(Cl)cc3)c(-c3ccc(F)cc3)n2)cc1 | 104% (inactive)
17 | N/C(=N\OC(=O)CSc1nc2ccccc2s1)c1ccc2ccccc2c1 | 103% (inactive)
18 | CC[C@@](C)(NC(=O)C(C)(C)NC(=O)[C@@H](NC(=O)[C@@H]1CCCN1C(=O)C(C)(C)NC(=O)[C@H](CC(C)C)NC(=O)CNC(=O)C(C)(C)NC(=O)[C@@H](NC(=O)C(C)(C)NC(=O)[C@H](CCC(N)=O)NC(=O)[C@H](C)NC(=O)C(C)(C)NC(=O)[C@H](C)NC(=O)C(C)(C)NC(=O)[C@@H]1CCCN1C(=O)C(C)(C)NC(C)=O)C(C)C)C(C)C)C(=O)N[C@@H](CCC(N)=O)C(=O)N[C@@H](CCC(N)=O)C(=O)N[C@H](CO)Cc1ccccc1 | 29.5% [4.25 µM] (inactive)
19 | COc1ccc(-c2nn(-c3ccccc3)cc2/C=C/C(=O)c2ccc(NC(=O)CCCCCCC(=O)NO)cc2)cc1 | 95.9% (inactive)
20 | Nc1ccc(-c2nnc(SCc3ccc(O)c4ncccc34)o2)cc1 | 0.48% (active)
21 | O=C(CCCCCCN1CC(=O)N2[C@@H](c3cccc(Cl)c3)c3[nH]c4ccccc4c3C[C@H]2C1=O)NO | 54.9% (inactive)
22 | CS(=O)(=O)c1ccc(-c2nn(-c3ccccc3)cc2/C=N/NC(=O)c2ccncc2)cc1 | 90.7% (inactive)
23 | CC(C)=CCc1c2c(c(O)c3c1O[C@]14C(=C[C@@H]5C[C@H]1C(C)(C)O[C@@]4(C/C=C(/C)C(=O)O)C5=O)C3=O)CC(O)C(C)(C)O2 (stereo partly specified) | -68.9% (active)
24 | C=C(C)C(=O)O[C@H]1C[C@@]2(C)OC(=CC2=O)/C(CO)=C\[C@H]2OC(=O)C(=C)[C@H]12 | -8.61% (active)
25 | COc1ccc(-c2nnc(SCc3ccc(O)c4ncccc34)o2)cc1 | 15.7% (inactive)
26 | Nc1ccc(-c2nnc(SCc3ccc(O)c4ncccc34)n2-c2ccccc2)cc1 | 17.8% (inactive)
27 | CC(C)N=C(N/C(N)=N/c1nc2ccccc2s1)NC(C)C | 65.9% (inactive)
28 | COc1cc(/C=C/C(=O)c2ccc(NC(=O)CSc3nnc(-c4ccc5nc(-c6ccccc6)[nH]c5c4)o3)cc2)cc(OC)c1OC | 90% (inactive)
29 | CC(=O)c1ccc(NC(=O)COc2ccc(C3SCC(=O)N3c3ccc(Br)cc3)cc2)cc1 (stereo unspecified) | 98.2% (inactive)
30 | COc1ccc(Cn2cc3c(c2-c2ccccc2)CCCc2cnoc2-3)cc1 | 32% (inactive)
31 | O=C(CSc1ccc(-c2nc3ccccc3[nH]2)cn1)N1CCN(c2ccccc2F)CC1 | 68.8% (inactive)
